ROMK mod: human ROMK K+ channel modulation, primary screen | P48048 | Tet-inducible ROMK, thallium flux fluorescence; actives lie on both sides | B-score at 10 µM | 2% of 130,000 active | AID 1918;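 active means signal ratio slope over the read window, or its plate-corrected B-score, at least 3 SD from the plate mean, either direction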;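 further: B-score of the F/F0 ratio slope over 7 to 12 s after thallium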
WT yeast gro inh: growth inhibition of WT yeast, mitochondrial fusion screen; mitochondrial fusion phenotypic screen, WT strain; inhibition, % at 10 µM; 2.1% of 190,000 active; in the data active means inhibition above about 58%; tested in S. cerevisiae
Arbovirus anti: arbovirus infection inhibition. arbovirus infection cell-based antiviral screen. inhibition, % at 10 µM. 0.37% of 200,000 active. AID 1251; in the data active means inhibition above about 30%
PERK inhibitor: human PERK inhibition, primary cell-based screen. CHO PERK-DD fusion, SEAP luminescence translation reporter. AID 1416. inhibition, % at 5.6 µM. 0.17% of 220,000 active;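 active means inhibition above the mean inhibition of all tested compounds plus 3 SD, set separately per screening campaign, cut at about 2.9% in these data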;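 further: PERK kinase domain activated by AP20187 dimerizer at 100 nM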
Target sequence (Q9NZJ5 whole entry, looked up, the tested form may be a part): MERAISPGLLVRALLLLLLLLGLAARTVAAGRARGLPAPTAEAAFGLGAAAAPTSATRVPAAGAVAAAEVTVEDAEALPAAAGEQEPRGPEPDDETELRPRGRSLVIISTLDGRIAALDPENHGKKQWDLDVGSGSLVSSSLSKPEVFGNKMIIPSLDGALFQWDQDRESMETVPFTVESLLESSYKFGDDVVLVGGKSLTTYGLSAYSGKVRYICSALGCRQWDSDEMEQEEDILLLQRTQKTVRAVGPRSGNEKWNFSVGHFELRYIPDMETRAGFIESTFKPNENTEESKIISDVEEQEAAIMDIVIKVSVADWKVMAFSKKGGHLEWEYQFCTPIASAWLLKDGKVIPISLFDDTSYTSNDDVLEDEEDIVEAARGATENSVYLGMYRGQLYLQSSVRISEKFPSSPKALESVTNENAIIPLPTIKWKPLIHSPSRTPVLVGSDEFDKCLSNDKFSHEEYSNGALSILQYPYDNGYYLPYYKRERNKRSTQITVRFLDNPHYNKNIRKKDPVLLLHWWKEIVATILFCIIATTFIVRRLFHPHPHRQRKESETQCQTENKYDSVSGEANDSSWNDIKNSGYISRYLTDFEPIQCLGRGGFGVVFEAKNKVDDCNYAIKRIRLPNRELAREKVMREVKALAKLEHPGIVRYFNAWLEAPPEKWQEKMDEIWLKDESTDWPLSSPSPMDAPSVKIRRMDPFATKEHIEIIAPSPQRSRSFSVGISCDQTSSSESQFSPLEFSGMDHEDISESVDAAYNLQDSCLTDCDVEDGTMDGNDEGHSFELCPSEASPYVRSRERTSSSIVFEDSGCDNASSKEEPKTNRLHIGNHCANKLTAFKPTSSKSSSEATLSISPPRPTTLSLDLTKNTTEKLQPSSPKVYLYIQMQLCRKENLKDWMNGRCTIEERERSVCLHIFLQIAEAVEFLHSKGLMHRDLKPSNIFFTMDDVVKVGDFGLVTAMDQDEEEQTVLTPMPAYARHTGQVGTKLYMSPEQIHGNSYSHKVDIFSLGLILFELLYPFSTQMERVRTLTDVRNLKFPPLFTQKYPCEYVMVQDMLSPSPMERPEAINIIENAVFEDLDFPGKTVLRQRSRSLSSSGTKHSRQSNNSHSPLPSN
Of the large screens only hits and unclear results are named; the others gave an inactive call. An excerpt weighted towards active compounds, which were near 3.3% of everything screened.

CN1CC(c2ccccc2)C2(SC(=S)N(Cc3ccco3)C2=O)C12C(=O)Nc1ccccc12 (centres undefined)	WT yeast gro inh 80
COc1ccc(C(=O)O/N=C(\C)c2ccccc2)cc1	WT yeast gro inh 75
CCN1C(=O)/C(=C/c2ccc(OC)c(OC)c2)N=C1SCC(=O)NCc1ccco1	none
Cc1ccc(C2(C(F)(F)F)NC(=O)N3CCN=C3S2)cc1 (centres undefined)	PERK inhibitor 2.9 (no result: ROMK mod)
CC(C)(C)c1cc(CCC(=O)NN)cc(C(C)(C)C)c1O	none
CC(=O)Nc1sc2c(c1C(N)=O)CCC2	ROMK mod 2.5
Cc1cc(=O)[nH]c(SCc2cccc(Br)c2)n1	none
Cc1c[nH]c(=O)c([N+](=O)[O-])c1	PERK inhibitor 3.8 (no result: ROMK mod, WT yeast gro inh, Arbovirus anti)
Cc1ccc(NC(=O)NNC(=O)c2cccs2)cc1	none (no result: ROMK mod)
COc1ccc(-c2nc3n(c2C)CCC3)cc1	none (no result: ROMK mod, WT yeast gro inh, Arbovirus anti)
Cc1[nH]c2ccccc2c1C(=O)CSc1nc2ccccc2c(=O)n1CCCN1CCOCC1	none
CC(=O)Cc1nsc(NC(=O)c2ccc(-c3ccc(Cl)c(Cl)c3)o2)n1	WT yeast gro inh 69
COc1ccc(C)cc1NC(=O)c1ccccc1NS(=O)(=O)c1ccc(Cl)s1	ROMK mod -3.7, WT yeast gro inh 84
NC(=S)n1[nH]c(-c2ccc([N+](=O)[O-])cc2)c(N=Nc2ccc(Cl)cc2)c1=O	WT yeast gro inh 78
Cc1nc(N2CCCCC2)c2c(-c3cccs3)csc2n1	WT yeast gro inh 69
O=C(N/N=C/c1cccn1-c1cccc(C(=O)O)c1)Nc1ccccc1	none
COc1ccc(-c2noc(CSc3nc(N)cc(=O)[nH]3)n2)cc1	none (no result: ROMK mod, WT yeast gro inh, Arbovirus anti)
Cc1ccsc1/C=C1\SC(N)=NC1=O	none
Cc1ccc(-c2cc(C(=O)Nc3cc(C)ccc3C)[nH]n2)c(O)c1	none (no result: ROMK mod)
Clc1ccccc1-c1ccc(CN2CCN(c3ccccc3)CC2)o1	WT yeast gro inh 65.8
Cn1c(=O)c2c(nc(OCC3COC(C)(C)O3)n2Cc2ccccc2F)n(C)c1=O (centres undefined)	none
CC12CCC(C(=O)NCc3cccnc3)(OC1=O)C2(C)C (centres undefined)	none
COC(=O)c1c(NC(=O)c2nc3ccccc3s2)sc2c1CC(C)(C)NC2(C)C	WT yeast gro inh 83 (no result: ROMK mod)
O=C(NC(=S)Nc1ccc(-c2nc3ncccc3o2)cc1)c1ccccc1F	none
O=C(CCc1nc(-c2ccccc2)no1)NCCc1ccccc1	WT yeast gro inh 62 (no result: ROMK mod)
COc1ccc(CCCc2nnc(SCC(=O)Nc3ccccc3F)o2)cc1	none
CCC1=NN2C(=N)/C(=C\c3cccn3-c3c(C)cccc3C)C(=O)N=C2S1	Arbovirus anti 31
COC(=O)C(CC(=O)c1ccc(Cl)cc1)c1ccc(C(C)C)cc1 (centres undefined)	WT yeast gro inh 70.4 (no result: ROMK mod)
CN1CCN(Cc2nc3ccccc3c(=O)n2Cc2nc(-c3ccc4ccccc4c3)cs2)CC1	WT yeast gro inh 81
CCn1cc(Cl)c(C(=O)Nc2nc3ccccc3n2CCN2CCCCC2)n1	none (no result: ROMK mod)
CC(C)c1ccccc1NC(=S)NC(C)c1ccccc1 (centres undefined)	WT yeast gro inh 60.2 (no result: ROMK mod)
CC(C)/C(=N/Nc1ccccc1[N+](=O)[O-])c1ccccc1	WT yeast gro inh 64
CC(C)CCNC(=O)CCS(=O)(=O)c1cccc2nonc12	none (no result: ROMK mod)
CCOc1ccc(C(C)NC(=S)NC2CCCCC2)cc1OCC (centres undefined)	none
COc1cccc(CN(C(=O)/C=C/c2ccc(Cl)cc2)C2CCS(=O)(=O)C2)c1 (centres undefined)	none
COc1ccc(N2C(=O)CN=C2Nc2nc(C)cc(C)n2)cc1	none
O=C(OC(c1ccccc1)c1nccc2ccccc12)c1cccc([N+](=O)[O-])c1 (centres undefined)	WT yeast gro inh 67 (no result: ROMK mod)
c1ccc(Cn2c(SCc3cn4cccnc4n3)nnc2-c2ccco2)cc1	WT yeast gro inh 76
COc1ccc(C(=O)/C(C#N)=N/Nc2cccc([N+](=O)[O-])c2)cc1	ROMK mod 7.6
O=C(Cn1nnc2ccccc2c1=O)NCC1CCC(C(=O)O)CC1 (centres undefined)	PERK inhibitor 3.2 (no result: ROMK mod, WT yeast gro inh, Arbovirus anti)
c1coc(-c2ccnc3ncnn23)c1	none
C=CCn1c(SCc2cc(C(C)=O)ccc2OCC)nc2ccccc2c1=O	none
Clc1ccc(-c2cc3ccccc3nc2N2CCCC2)cc1	WT yeast gro inh 70 (no result: ROMK mod)
Cc1cc(C)c(C)c(N=Nc2nc3ccccc3n2C)c1C	WT yeast gro inh 84
O=C1NC(=S)S/C1=C/c1ccc(N2CCOCC2)o1	ROMK mod -3.3
Cn1c(SCC(=O)Nc2cccc(S(=O)(=O)NC3=NCCCCC3)c2)nnc1-c1ccncc1	none
CCCc1cc(=O)[nH]c(SCC(=O)NC)n1	Arbovirus anti 72 (no result: ROMK mod)
CC(C)OC(=O)c1c(NC(=O)c2cccs2)sc2c1CCCC2	none
CC(C)Cn1c(N)c(C(=O)NCC2CCCO2)c2nc3ccccc3nc21 (centres undefined)	WT yeast gro inh 60
NC(=S)N/N=C1/CCSc2ccc3ccccc3c21	ROMK mod -3.2, WT yeast gro inh 76
Cc1c(Cl)cnc(NC(=O)COC(=O)Cc2coc3ccc4ccccc4c23)c1Cl	none
O=C(Nc1sc2c(c1C(=O)O)CCCCC2)c1ccccc1F	Arbovirus anti 38
O=C(CNC(=O)c1ccccc1)N/N=C/c1cn[nH]c1-c1ccccc1	none
COc1cc2c(cc1NC(=O)CSc1nc3ccccc3[nH]1)oc1ccccc12	WT yeast gro inh 64.1 (no result: ROMK mod)
O=C(c1ccco1)N1CCN(c2nc(-c3ccc(F)cc3)cs2)CC1	Arbovirus anti 31 (no result: ROMK mod)
OC1(c2ccc(OC(F)F)cc2)CSC(=Nc2cccnc2)N1C1CC1 (centres undefined)	none (no result: ROMK mod)
COc1ccccc1NC(=O)Cn1c2ccccc2c2nc3n(c(=O)c21)CCS3	none
COC(=O)c1ccc(Oc2nc3ccccc3n3c(C)nnc23)cc1	none (no result: WT yeast gro inh, Arbovirus anti, PERK inhibitor)
COc1ccc(/C=C2\CCc3ccccc3C2=O)cc1Cn1nc(C)cc1C	WT yeast gro inh 80.0
S=C(c1ccc(-c2cccc(Cl)c2)o1)N1CCCCC1	WT yeast gro inh 58.1 (no result: ROMK mod)
COc1cc(OCC(N)=O)cc(OC)c1OC	none
CO/N=C\Cc1oc(=O)c(NC(=O)c2ccccc2)cc1C(=O)OC	none
CCOC(=O)c1c(CN2CCOCC2)n(-c2ccccc2)c2cc(Br)c(OC)cc12	WT yeast gro inh 73
C/C(=N\Nc1ccccn1)c1ccc(C(C)C)cc1	WT yeast gro inh 76
CCCOc1ccc(N2C(=O)CC(N3CCCC(C(=O)N4CCCC4)C3)C2=O)cc1 (centres undefined)	none
NC(=O)C1CCN(C(=O)C2CCN(S(=O)(=O)c3ccccc3)CC2)CC1	none (no result: ROMK mod)
CCC(=O)OCCNc1cc(Sc2nc3ccccc3s2)c2nonc2c1[N+](=O)[O-]	WT yeast gro inh 95
